In PubChem BioAssay (Tox21):
Inconclusive results are not listed. The source made the active and inactive calls. Calls come from the whole dose curve; as a rule, active = well fitted activation curve with a large enough effect in the repeat runs; inconclusive = weak or mixed curves; inactive = flat fitted curve, though single readings scatter. Positions of bridges follow the written chain, without caps; N, C: chain ends. Non-standard residues stand in square brackets, D forms with d. Residues, ends and D or L forms follow the SMILES beside them. *: point of attachment. X1 = CC[C@@H](C)[C@@H](N)C1=N[C@H](C(=O)*)CS1; d(aIle) = CC[C@H](C)[C@@H](N)C(=O)O; dOrn = NCCC[C@@H](N)C(=O)O; Orn = NCCC[C@H](N)C(=O)O

What follows are compounds tested against Nuclear receptor subfamily 1 group I member 2 (Homo sapiens) (UniProt O75469) (assay: Human pregnane X receptor (PXR) activation by small molecules, qHTS assay (AID 1346985; note: nearly all actives have a fitted effect of over 40% in size)). Settings: DPX-2 HepG2 CYP3A4-luciferase, 24 h; series mostly up to 38.3 µM; activation: at the top concentration.
How it was run: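 DPX-2 cells (HepG2 co-transfected with a PXR response element and a CYP3A4-promoter luciferase construct) were seeded at 2,000 per well, rested 5 hr at 37C, then exposed to DMSO-dissolved compounds for 24 hr. Activation was read as luciferase luminescence.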
% is set by controls: 0 for no effect and ±100 for the full control effect; potency is the fitted concentration of half-maximal effect.

Structure (SMILES)	activation	Potency
CNC(=O)OCc1cccc(COC(=O)NC)n1	-2.41% (inactive)	
CCCCC[C@H](O)/C=C/[C@@H]1[C@@H](C/C=C\CCCC(=O)O)[C@@H](O)C[C@H]1O		inactive
Cc1cc(C(=O)NCCc2ccc(S(=O)(=O)NC(=O)NN3CCCCCC3)cc2)no1	8.58% (inactive)	
CC(C)C[C@@H]1NC(=O)[C@H](CCCN)NC(=O)[C@H](C(C)C)NC(=O)[C@@H]2CCCN2C(=O)[C@@H](Cc2ccccc2)NC(=O)[C@H](CC(C)C)NC(=O)[C@H](CCCN)NC(=O)[C@H](C(C)C)NC(=O)[C@@H]2CCCN2C(=O)[C@@H](Cc2ccccc2)NC1=O (cyclo(V[Orn]L[dF]PV[Orn]L[dF]P))	7.35% (inactive)	
C=CC1=C(C(=O)O)N2C(=O)[C@@H](NC(=O)/C(=N\O)c3csc(N)n3)[C@H]2SC1 (stereo in doubt)	-3.45% (inactive)	
CO[C@H](C(=O)[C@@H](O)[C@@H](C)O)C1Cc2cc3cc(O[C@H]4C[C@@H](O[C@H]5C[C@@H](O)[C@H](O)[C@@H](C)O5)[C@@H](O)[C@@H](C)O4)c(C)c(O)c3c(O)c2C(=O)[C@H]1O[C@H]1C[C@@H](O[C@H]2C[C@@H](O[C@H]3C[C@](C)(O)[C@H](O)[C@@H](C)O3)[C@H](O)[C@@H](C)O2)[C@H](O)[C@@H](C)O1 (stereo partly specified)	-7.03% (inactive)	
CC(=O)OCC1=C(C(=O)O)N2C(=O)[C@@H](NC(=O)Cc3ccccc3)[C@H]2SC1	1.83% (inactive)	
CC1(C)S[C@@H]2[C@H](NC(=O)[C@H](N)c3ccc(O)cc3)C(=O)N2[C@H]1C(=O)O	8.56% (inactive)	
C=C1C(=C/C=C2\CCC[C@]3(C)[C@@H]([C@H](C)CCCC(C)C)CC[C@@H]23)C[C@@H](O)C[C@@H]1O	20.3% (inactive)	
CC(C)c1ncc([N+](=O)[O-])n1C	2.19% (inactive)	
CCOC(=O)Cc1ccc(-c2ccccc2)cc1	9.24% (inactive)	
Cc1cn([C@H]2C[C@H](O)[C@@H](CO)O2)c(=O)[nH]c1=O	-4.74% (inactive)	
CO/N=C(\C(=O)N[C@@H]1C(=O)N2C(C(=O)O)=C(CSc3nc(C)c(CC(=O)O)s3)CS[C@H]12)c1csc(N)n1	-2.48% (inactive)	
CC(C)[C@H](NC(=O)[C@H](CC(=O)O)NC(=O)[C@H](CCCCN)NC(=O)[C@@H](N)CCCN=C(N)N)C(=O)N[C@@H](Cc1ccc(O)cc1)C(=O)O (H-RKDVY-OH)	-6% (inactive)	
OCl	-2.95% (inactive)	
CC(=O)Nc1ccc(OC(C)=O)cc1	-6.34% (inactive)	
CN1C(C(=O)Nc2ccccn2)C(=O)c2sc(Cl)cc2S1(=O)=O (stereo unspecified)	27.2% (inactive)	
CO[C@H]1C[C@@H]2CC[C@@H](C)[C@@](O)(O2)C(=O)C(=O)N2CCCC[C@H]2C(=O)O[C@H]([C@H](C)C[C@@H]2CC[C@@H](O)[C@H](OC)C2)CC(=O)[C@H](C)C=C(C)[C@@H](O)[C@@H](OC)C(=O)[C@H](C)C[C@H](C)/C=C/C=CC=C1C		inactive
Cc1c(N)nc([C@H](CC(N)=O)NC[C@H](N)C(N)=O)nc1C(=O)N[C@H](C(=O)N[C@H](C)[C@@H](O)[C@H](C)C(=O)N[C@H](C(=O)NCCc1nc(-c2nc(C(=O)NCCCCN=C(N)N)cs2)cs1)[C@@H](C)O)[C@@H](O[C@@H]1O[C@@H](CO)[C@@H](O)[C@H](O)[C@@H]1O[C@H]1O[C@H](CO)[C@@H](O)[C@H](OC(N)=O)[C@@H]1O)c1cnc[nH]1	0.24% (inactive)	
O=C1[O][Bi][O]c2ccccc21	-6.37% (inactive)	
CCN(CC)CC#CCOC(=O)C(O)(c1ccccc1)C1CCCCC1 (stereo unspecified)		17.8 µM (active)
CCC1OC(=O)C[C@@H](O)[C@H](C)[C@@H](O[C@@H]2O[C@H](C)C[C@H](N(C)C)[C@H]2O)[C@@H](CC=O)C[C@@H](C)C(=O)/C=C/[C@]2(C)OC2C1C (stereo partly specified)	2.87% (inactive)	
NC(N)=NCc1cccc(I)c1	4.09% (inactive)	
C[S+](CC[C@H](N)C(=O)O)C[C@H]1O[C@@H](n2cnc3c(N)ncnc32)[C@H](O)[C@@H]1O (stereo partly specified)		inactive
C[C@@H]1O[C@@H](OC[C@H]2O[C@@H](Oc3c(-c4ccc(OCCO)c(OCCO)c4)oc4cc(OCCO)cc(O)c4c3=O)[C@H](O)[C@@H](O)[C@@H]2O)[C@H](O)[C@H](O)[C@H]1O	8.45% (inactive)	
CC[C@@H](C)[C@@H](N)C1=N[C@H](C(=O)N[C@@H](CC(C)C)C(=O)N[C@@H](CCC(=O)O)C(=O)N[C@@H](C(=O)N[C@@H]2CCCCNC(=O)[C@@H](CC(N)=O)NC(=O)[C@@H](CC(=O)O)NC(=O)[C@@H](Cc3cnc[nH]3)NC(=O)[C@@H](Cc3ccccc3)NC(=O)[C@@H]([C@H](C)CC)NC(=O)[C@@H](CCCN)NC2=O)[C@@H](C)CC)CS1 (X1-LE[d(aIle)][dK][dOrn][dI][dF][dH][dD][dN]; lactam 4-C)	-4.51% [at 17.1 µM] (inactive)	
